From PubChem BioAssay AID651702 (NMMLSC, 2012) come the findings set out here.

The campaign covered roughly 360,000 compounds. About 2,400 (0.67%) were called active. What follows is part of a selection rich in actives, with near analogues and random picks from the rest. A number with no mark means an inactive call.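 Rule for the calls: active = inhibition above about 55% (limit read from the data); inconclusive = no clear call, values can overlap the other calls; inactive = the rest.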

The inhibition is the change of the read-out against control, counted positive when it falls.

This assay in a line: LAMP-1 surface exposure blockers, TALL-104 cells – cell-based, flow cytometry, MLPCN library, primary screen (AID 651702). As to conditions: TALL-104 LAMP-1 surface exposure, at 10 µM, active compounds read high, cells stimulated with thapsigargin and PMA. (Flow cytometry measures light scatter and fluorescence of single cells or particles in a stream.)
For the compound `C=CCn1c(SCC(=O)/C(C#N)=C(\C)N)nc2sc(C)c(C)c2c1=O`, the inhibition is -1.8%. For `Cc1cc(C)cc(NC(=O)c2cccc(NC(=O)C3C4CC5OC(=O)C3C5C4)c2)c1` (centres undefined), the inhibition is -3.6%. With `COc1ccc(C2C(C(C)=O)=C(O)C(=O)N2CCc2c[nH]c3ccccc23)cc1` (centres undefined), the inhibition was 0.4%. On to `CCc1ccccc1N(CC(=O)NCCSCc1ccco1)S(C)(=O)=O`, for which the inhibition is -0.4%.

For `Cn1c(C(=O)N2CCCC(C(=O)NCc3ccccc3)C2)cc2sccc21` (centres undefined), the inhibition was -4.6%. `COc1ccc(CC(N)c2csc(NC(=O)Cc3ccccc3)n2)cc1` (centres undefined): the inhibition is -2.9%. Take `COc1ccc(CN(C)C(=O)c2cc(-c3ccc(C)cc3C)nc3ccccc23)c(OC)c1OC`: the inhibition is 19.4%. Regarding `CN(c1ccccc1)S(=O)(=O)c1ccc(C(=O)NCc2cccnc2)cc1`, the inhibition is -0.5%.

On to `CC(=O)C[C@@H]1OC[C@H](C)N1S(=O)(=O)c1ccc(C)cc1`, for which the inhibition is -6.7%. Consider `CCCCCCCCCCOC(=O)Cn1c(COc2cccc(OC)c2)[n+](C)c2ccccc21`, for which the inhibition was 63.4% (active). To `COc1ccc2cc(-c3[nH]ncc3CNCCn3nc(C)cc3C)ccc2c1` belongs 18.3%. Take `Brc1ccc2c(c1)[C@H]1OCC[C@H]1[C@@H](c1cccs1)N2`: the inhibition was 1%.

With `CC(CC(=O)Nc1cc(C(F)(F)F)ccc1Cl)c1ccccc1` (centres undefined), the inhibition is 83.7% (active).

As for `Cc1ccccc1CSCCNC(=O)c1ccc(N(C)S(=O)(=O)c2ccccc2)cc1`, the inhibition was 6.2%. Turning to `CC(=O)Nc1ccc(-c2csc(NC(=O)Nc3ccccc3)n2)cc1`, the inhibition is 104% (active). Take `COc1ccc(CCNC(=O)CN(c2ccccc2)S(C)(=O)=O)cc1`: the inhibition is 10.8%. Turning to `COc1cc(C(=O)NCc2nnc(SCC(=O)Nc3nc4ccc(C)cc4s3)o2)cc(OC)c1OC`, the inhibition was -6.4%. Take `CC(=O)c1c(C)[nH]c(C(=O)COC(=O)c2cccc(S(=O)(=O)N(C)c3ccccc3)c2)c1C`: the inhibition is 75.4% (active). As for `Cn1c(=O)c([N+](=O)[O-])c(Oc2ccccc2)c2ccccc21`, the inhibition was -0.7%. In the case of `COc1ccc(-c2cc(=O)oc3cc(OC(C)C(=O)NCC4CCC(C(=O)O)CC4)ccc23)cc1` (centres undefined), the inhibition was 19.5%.

Turning to `CCNC(=O)COC(=O)CCNC(=O)c1cccc(C)c1`, the inhibition was -0.6%. With `CC(C)Cc1nnc(NC(=O)CN2C(=O)NC3(CCCCC3)C2=O)s1`, the inhibition was -0.9%. Take `CC1CCCN(S(=O)(=O)c2ccc(N(C(=O)c3cnccn3)C(C(=O)NC3CCCCC3)c3cccs3)cc2)C1` (centres undefined): the inhibition was 0.9%. On to `CCn1nc(C(=O)NNS(=O)(=O)c2cc(/C=C/C(=O)O)cc(OC)c2OC)c2ccccc2c1=O`, for which the inhibition was 1.1%. As for `Cc1ccc(S(=O)(=O)N2CCC(=O)N([C@H](COCc3ccccc3)C(C)C)CC2)cc1`, the inhibition is -7.5%.

Regarding `CC(C)Cn1c(N)c(C(=O)NCc2cccs2)c2nc3ccccc3nc21`, the inhibition is 59.6% (active). As for `CCOC(=O)C1(CCOc2ccccc2)CCN(Cc2cc(OC)c(O)cc2Cl)CC1`, the inhibition was 84.5% (active). Take `Cc1ccc(OCCC(=O)OCC(=O)N2c3ccccc3NC(=O)C2(C)C)cc1`: the inhibition is 3.1%.

`COc1cccc(NC(=O)C2CCCN2C(=O)OCc2ccccc2)c1` (centres undefined): the inhibition is -0.8%. With `O=S(=O)(Nc1ccc2ccccc2c1)N1CCCCC1`, the inhibition was -2.7%. For the compound `COc1cccc(NC(=O)CSc2nccn(-c3ccc4c(c3)OCCO4)c2=O)c1`, the inhibition was -0.2%.

In the case of `C#CCN1C(=O)C(O)(CC(=O)c2cc(OC)ccc2OC)c2ccccc21` (centres undefined), the inhibition is -1.2%.

For the compound `CN(C)c1ccc(N/C=C/C(=O)C(F)(F)F)cc1`, the inhibition is 0.5%. As to `O=C(O[C@@H]1[C@H](Cc2ccccc2)NS(=O)(=O)[C@H]2C[C@@H]3C=C[C@]12O3)c1ccccc1Br`, the inhibition is -3.7%. As for `O=C(CSc1ccccc1)Nc1cc(Cl)ccc1Oc1ccccc1`, the inhibition was -1.8%. `CCOc1ccc(N2C(=O)/C(=C/c3ccc(C)o3)N(C)C2=S)cc1`: the inhibition was 76.4% (active). Regarding `CN(C(=O)c1cccc(NC(=O)Cc2ccc(NC(=O)C3CCCN(C(=O)C4CCCC4)C3)cc2)c1)C1CCC1` (centres undefined), the inhibition was -0.4%.

With `O=C(NCCc1c[nH]c2ccccc12)C1CCN(Cc2ccc(Br)cc2)CC1`, the inhibition was 77% (active). `CN(c1ccccc1)S(=O)(=O)c1ccc(NC(=O)COc2ccccc2)cc1`: the inhibition is 16.3%.

Take `OC(CNCC1CCCO1)Cn1c2ccc(Br)cc2c2cc(Br)ccc21` (centres undefined): the inhibition was 41.3%.

For the compound `Cc1ccc(-c2ccnc3nc(Sc4ncc(C(F)(F)F)cc4Cl)nn23)cc1`, the inhibition was 67.5% (active). `COc1ccc(S(=O)(=O)N2CCN(CC(=O)N3c4ccccc4CC3C)CC2)cc1OC` (centres undefined): the inhibition was 6.4%. In the case of `O=[N+]([O-])/C=C/c1ccc2c(ccn2Cc2ccccc2)c1` it was 79.9% (active); in that of `COc1cc(OC)c(C(=O)OC(C)C(=O)Nc2cc(C(F)(F)F)ccc2Cl)cc1OC` (centres undefined), 0.8%; in that of `CC1Cc2nc(SCC(=O)Nc3ccccc3F)n(C)c(=O)c2S1` (centres undefined), 3.3%. With `CCc1ccc(-c2cc3c(=O)n(CC(=O)NCCCN4CCN(Cc5ccccc5)CC4)nc(C)n3n2)cc1`, the inhibition was 57.5% (active). To `O=C(NCc1ccccc1)c1onc(CSc2nc3ccccc3[nH]2)c1C(=O)NCc1ccccc1` belongs -2.7%. `Cc1cccc(NC(=O)C2CC(=O)OC23CCCC3)c1` (centres undefined): the inhibition is 3.1%. On to `CC(=O)Nc1ccc(NC(=O)CN2CCCC(C)C2)c(Cl)c1` (centres undefined), for which the inhibition is 1.3%. For the compound `O=C(CCCN1CCc2[nH]c3ccc(F)cc3c2C1)c1ccc(F)cc1`, the inhibition was 38.3%. To `Cc1ccccc1CN1C[C@@H]2C[C@@H](c3cn(C)nc3-c3ccccc3)N3CCC[C@@]23C1=O` belongs 82.4% (active); to `O=C(Nc1ccc(C(=O)O)cc1)/C(=C\c1ccccc1)NC(=O)c1ccc(Br)cc1`, 9.3%. In the case of `COc1ccc(OC)c(CN2C(=O)CCC2(C)c2nnnn2Cc2ccccc2)c1` (centres undefined) it was -8.5%; in that of `CCCCCCCCN1C(=O)[C@H](CC(=O)NCc2cccc3ccccc23)C[C@@]2(C(=O)OC)CCCCC=C12`, 5.4%.
